# Source: PubChem BioAssay (NCI)
# Several values for one entry are separate records, joined by “and”; a condition that tells them apart may be missing. Identical values can stand only once. The panel holds about 83,000 compounds, 20% with a hit somewhere; the sample as a whole holds those more often.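 48-hour exposure, single concentration, 96-well plates; percent growth endpoint where 0 means no net growth. Active: below 10.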 Values without a mark were called inactive. Activity calls are given as the source filed them.
# Test system: MDA-MB-468 breast
# Test: NCI-60 one-dose screen, 48 h (100 = growth as untreated, 0 = no growth, -100 = all killed)
# Settings: 10 µM unless noted
row,SMILES,growth
1,Cc1cc(O)ccc1Sc1ccccc1[N+](=O)[O-],95.3%
2,CNc1ccc(Nc2cccc(C)c2)c2c1C(=O)c1ccccc1C2=O,-13.1% (active)
3,C[C@H]1[C@@H]2[C@H]3CC[C@@H]4[C@@]5(C)Cc6c([nH]c7ccccc67)C(C)(C)[C@@H]5CC[C@@]4(C)[C@]3(C)CC[C@]23CO[C@]1(C)[C@@H](C(=O)/C=C/c1ccccn1)C3,99.3%
4,COc1ccc(/C=C/C(=O)CCC(=O)O)cc1OC,113%
5,C#Cc1ccc(-n2c(/C=C/c3ccc(Cl)c(F)c3)nc3ncccc3c2=O)cc1,-74.5% (active)
6,CCCCn1sc(=O)n(Cc2ccc(CNC(=O)OCc3ccc4c(Cl)cc(Cl)c(O)c4n3)cc2)c1=O,72.4%
7,CC(=O)OC[C@H]1OC(Sc2sc(C(=O)c3ccc(C)cc3)c(N)c2-c2nc3ccccc3s2)[C@H](OC(C)=O)[C@@H](OC(C)=O)[C@@H]1OC(C)=O (stereo not given in full),75.4%
8,O=C(Nn1c(NCC(=O)N2c3ccccc3Sc3ccccc32)nnc1-c1ccc(O)cc1)c1ccccc1,104%
9,c1ccc(-c2nc(Nc3ccc(-c4nc5ccccc5[nH]4)cc3)nc(N3CCOCC3)n2)cc1,-62.7% (active)
10,Cc1nc(N)sc1C(=O)NCCO,96.8%
11,COc1ccc2c(ccn2C(=O)N2c3ccccc3Sc3ccccc32)c1,21.8%
12,Cc1cccc(NC2=C(Cl)C(=O)c3nc(C)ccc3C2=O)c1,-81.1% (active)
13,COc1cccc2c1C(=O)c1c(O)c3c(c(O)c1C2=O)C[C@@](O)(C(C)=O)C[C@@H]3O[C@H]1C[C@H](N)[C@H](O)[C@H](C)O1,-72.5% (active)
14,O=C(CSc1nccc(Nc2cccc3ccccc23)n1)c1ccc(Cl)cc1,98.5%
15,CN1CCN(c2nc(-c3cccc4ccccc34)nc3sc4c(c23)CCCCCC4)CC1,77.3%
16,Nc1nc(N)c(N=Nc2ccccc2)c(-c2ccccc2)n1,8.67% (active)
17,Nc1nc(NC(=O)Nc2ccc(C(=O)O)cc2)nn1-c1ccc(S(N)(=O)=O)cc1,91.6%
18,COc1cc(Nc2nc3ccccc3cc2C(=O)Nc2ccc(F)c(F)c2)cc(OC)c1OC,4.15% (active)

row,SMILES,growth
1,Cc1nc2cc(Nc3nc(Nc4ccc(F)cc4)nc(N4CCN(C)CC4)n3)ccc2n1Cc1ccccc1,-32.7% (active)
2,Cc1cc(Cl)c2c(Cl)ccc(Cl)c2n1,105%
3,COc1ccc(-c2cc(-c3ccc(Cl)cc3)c(C#N)c(=O)n2CCCCC(=O)Nc2ccccc2N)cc1,47.9%
4,COc1cccc(CCC(=O)c2cc3c(N)c(C(=O)Nc4ccccc4)sc3nc2C)c1,25.2%
5,O=C1Nc2ccccc2/C1=C/c1cn(C(=O)c2ccc(Cl)cc2)c2ccccc12,97.6%
6,O=C(Nc1ccc(F)cc1)Nc1ccc(Br)c(C(F)(F)F)c1,-5.88% (active)
7,CCc1nnc(NC(=O)c2ccoc2COc2ccccc2)s1,52.7%
8,CC(=O)Nc1ccc2cc3ccc(NC(C)=O)cc3nc2c1,56.5%
9,COc1ccc2nc(Cl)cc(C)c2c1,94.1% and 91.3%
10,CNC(=O)c1cc(-c2ccc(NC(=S)Nc3cc(C(F)(F)F)cc(C(F)(F)F)c3)cc2)nc2cccnc12,-8.04% (active)
11,Cc1nc(Nc2ccc(NC(=S)Nc3ccccc3)cc2)c2ccccc2n1,109%
12,C[C@@H]1CC[C@@H]2[C@@H]1[C@H](OC(=O)/C=C/c1ccccc1)[C@]1(c3ccccc3)C[C@@H](OC(=O)CO)[C@@]2(C)O1,87.5%
13,C[C@H](C(=O)N[C@@H](Cc1ccc(-c2ccccc2)cc1)C(=O)NC1CC(C)(C)N(C)C(C)(C)C1)c1ccc(-c2ccccc2)c(F)c1,-86.5% (active)
14,COc1cc(OC)c(/C=C/c2cc[n+](C)c3ccccc23)c(OC)c1,-20.6% (active)
15,CCOC(=O)C(C(C)=O)c1nc2sc3cc(Cl)ccc3n2c(=N)c1C#N (stereo not given),4.75% (active)
16,C/C=C/C/C=C/[C@H](C)C[C@H](O)[C@@H]1C[C@@H]2O[C@H]2/C=C/[C@@H]2OC(C)(C)O[C@H]2/C=C/C[C@H](C)CC(=O)O1,59.8%
17,Cc1cnc(-c2ccc(-c3ccc(NC(=O)Nc4c(F)cc(F)cc4F)cc3F)c3c2C(=O)NC3)[nH]1,39.6%
